# Source: PubChem BioAssay (NCATS)
# Records with an inconclusive call do not appear. Activity calls are given as the source filed them. Unless noted, the call rests on the fitted dose curve.
# Tests used:
# [1] = target: Cytochrome P450 3A4 (Homo sapiens) (UniProt P08684); experiment: qHTS Assay for Inhibitors and Substrates of Cytochrome P450 3A4 (AID 884; active means well fitted curve in the direction sought with a large enough effect; an effect the other way counts as inactive or inconclusive; further: potency means the concentration at half of the fitted maximal effect; nearly all actives have a fitted effect of over 50% in size)
# In short: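 20 nM human CYP3A4 with 25 uM Luciferin-PPXE (at KM) in 200 mM KPO4, preincubated 10 min with compound; NADPH regeneration started a 60 min RT reaction. Luciferin detected by luminescence, normalized to 57 uM ketoconazole as full inhibition.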
# [2] = target: Cytochrome P450 3A4 (Homo sapiens) (UniProt P08684); experiment: qHTS Assay for Activators of Cytochrome P450 3A4 (AID 885; active means well fitted curve in the direction sought with a large enough effect; an effect the other way counts as inactive or inconclusive; further: nearly all actives have a fitted effect of over 65% in size)
# In short: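 Quantitative HTS format: compounds preincubated with 20nM human CYP3A4 and Luciferin-PPXE substrate at KM, reaction started by NADPH regeneration, stopped after 60 min, luciferase luminescence read 20 min later.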
# [3] = Confirmation and Secondary Assay for Modulators of Hemoglobin Beta Chain Splicing at IVS2 654 locus (AID 910; active means well fitted curve in the direction sought with a large enough effect; an effect the other way counts as inactive or inconclusive;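 further: per-well total GFP intensity by laser scanning cytometry after 2-day treatment; potency means the concentration at half of the fitted maximal effect; potency of activators that raise GFP signal by restoring correct splicing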)
# In short: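 HeLa cells stably carrying EGFP interrupted by mutant beta-globin IVS2-654 intron (CMV-driven) were treated with compound for 2 days at 37C; corrected splicing was scored as total peak GFP intensity per well (488 nm excitation, 500-520 nm emission).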
# [4] = qHTS for Inhibitors of the Functional Ribonucleoprotein Complex (vRNP) of Lassa (LASV) Arenavirus: Viability assay - alamar blue signal for LASV Primary Screen (AID 1347083; calls by dose curve; tested in HEK293 reporter line; further: nearly all actives have a fitted effect of over 80% in size; further: potency means the concentration at half of the fitted maximal effect)
# [5] = qHTS for Inhibitors of the Functional Ribonucleoprotein Complex (vRNP) of Lymphocytic Choriomeningitis Arenaviruses (LCMV): Viability assay - alamar blue signal for LCMV Primary Screen (AID 1347085; calls by dose curve; tested in HEK293 reporter line; further: nearly all actives have a fitted effect of over 80% in size; further: potency means the concentration at half of the fitted maximal effect)
# [6] = target: Nucleoprotein (Lymphocytic choriomeningitis virus (strain Armstrong)) (UniProt P09992); experiment: qHTS for Inhibitors of the Functional Ribonucleoprotein Complex (vRNP) of Lymphocytic Choriomeningitis Arenaviruses (LCMV): LCMV Primary Screen - GLuc reporter signal (AID 1347086); further: nearly all actives have a fitted effect of over 70% in size; further: potency means the concentration at half of the fitted maximal effect; on activity change, negative = inhibition: on the % scale 0 is the no-effect control and ±100 the full control effect
# [7] = Primary qHTS to identify inhibitors of SARS-CoV-2 cell entry (AID 1645846); settings: activity change, negative = inhibition: at 57.1 µM (top of the series) unless noted; further: nearly all actives have a fitted effect of over 45% in size; further: potency means the concentration at half of the fitted maximal effect
# In short: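 HEK293 cells stably expressing human ACE2, pre-treated 1 h with compound, then infected with MLV particles pseudotyped with Wuhan-Hu-1 spike (C-terminal 19-aa truncation). Luciferase luminescence after 48 h at 37 °C, normalised to spike PP and bald PP.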
# [8] = Confirmatory qHTS to identify inhibitors of SARS-CoV-2 cell entry (AID 1645844); further: on the % scale 0 is the no-effect control and ±100 the full control effect; nearly all actives have a fitted effect of over 45% in size
# In short: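 HEK293-ACE2 cells (Expi293F stably expressing human ACE2) were pretreated with compounds for 1 hr at 37C, then infected with MLV-based particles carrying Wuhan-Hu-1 spike (C-terminal 19-aa truncation). Luciferase luminescence read after 48 hr; normalized to spike PP (100%) and bald PP (0%).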
# [9] = Cytotoxicity counterscreen for inhibitors of SARS-CoV-2 cell entry (AID 1645845); further: nearly all actives have a fitted effect of over 50% in size; further: potency means the concentration at half of the fitted maximal effect
# In short: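 Expi293F/hACE2 cells seeded overnight; cpd pin-transferred in DMSO, 1 h preincubation, + media, 48 h 37 C 5% CO2; ATPLite 1step luminescence; normalized to cells and no cells.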
# [10] = Validation screen for inhibitors of Lassa infection (AID 463096); further: potency means the concentration at half of the fitted maximal effect; on activity change, negative = inhibition: on the % scale 0 is the no-effect control and ±100 the full control effect
# [11] = Inducers of the Endoplasmic Reticulum Stress Response (ERSR) in human glioma: Validation (AID 504836; active means well fitted curve in the direction sought with a large enough effect; an effect the other way counts as inactive or inconclusive; further: 0% is about no effect)
# In short: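 Stably transfected U87-MG human glioma cells carrying a GRP78-based luminescent sensor were seeded at 1000 cells/well, pin-dosed with compounds and incubated 16 h. Luciferase reagent was then added, and end-point luminescence was read after 10 min at room temperature.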
# [12] = target: Alpha-galactosidase (Coffea arabica) (UniProt Q42656); experiment: Counterscreen for Glucocerebrosidase Inhibitors: qHTS Assay for Coffee Bean alpha-Galactosidase at pH 4.5 (AID 957; active means well fitted curve in the direction sought with a large enough effect; an effect the other way counts as inactive or inconclusive;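 further: plate controls were enzyme alone for no effect and no enzyme for full effect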)
# In short: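 Coffee bean enzyme (2 nM) with 80 uM 4-methylumbelliferyl alpha-D-galactopyranoside in 50 mM citric acid, 0.005% Tween-20, pH 4.5, 20 min at room temperature; compounds 0.7 nM–77 uM. Stopped at pH 10, fluorescence 365/440 nm; AC50 from Hill fits.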
# [13] = target: Alpha-galactosidase (Coffea arabica) (UniProt Q42656); experiment: Counterscreen for Glucocerebrosidase Inhibitors: qHTS Assay for Coffee Bean alpha-Galactosidase at pH 5.9 (AID 998; active means well fitted curve in the direction sought with a large enough effect; an effect the other way counts as inactive or inconclusive;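 further: plate controls were uninhibited enzyme for no effect and no-enzyme basal signal for full effect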)
# In short: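 Green coffee bean enzyme (2 nM final) was incubated with compounds (0.7 nM–77 uM) and 4-methylumbelliferyl alpha-D-galactopyranoside (80 uM) in citrate buffer pH 5.9, 20 min at room temperature. High-pH stop; fluorescence 365/440 nm; AC50 from Hill fits.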
# [14] = target: Peroxisome proliferator-activated receptor delta (Homo sapiens) (UniProt Q03181); experiment: qHTS assay for small molecule agonists of peroxisome proliferator-activated receptor delta signaling (AID 588534);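 further: 0% = DMSO basal wells and 100% = positive control agonist at 10 µM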
# In short: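 Cells carrying a PPAR-delta beta-lactamase reporter were treated with compounds for 18 h at 37 °C in agonist mode. CCF4 fluorescence was read after 2 h; EC50 and efficacy from Hill fits.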
# [15] = Primary qHTS for inhibitors of SARS-S pseudo-typed particle cell entry (AID 1479145); further: nearly all actives have a fitted effect of over 45% in size
# [16] = Primary qHTS for Huh7 cytotoxicity: counterscreen for inhibitors of MERS-S pseudotyped particle cell entry (AID 1479147); settings: outcome: dose series up to 57.1 µM unless noted; further: on the % scale 0 is the no-effect control and ±100 the full control effect
# [17] = Primary qHTS for inhibitors of MERS-S pseudo-typed particle cell entry (AID 1479149); further: nearly all actives have a fitted effect of over 60% in size
# [18] = Primary qHTS for Vero E6 cytotoxicity: counterscreen for inhibitors of SARS-S pseudo-typed particle cell entry (AID 1479150); settings: outcome: dose series up to 57.1 µM unless noted; further: on the % scale 0 is the no-effect control and ±100 the full control effect
# [19] = Confirmatory qHTS for VERO E6 Cytotoxicity Assay: Counterscreen for SARS-CoV-2 CPE Assay (AID 1508605); further: on the % scale 0 is the no-effect control and ±100 the full control effect; nearly all actives have a fitted effect of over 60% in size
# Nucleoprotein (Lymphocytic choriomeningitis virus (strain Armstrong)), sequence (P09992 whole entry, looked up): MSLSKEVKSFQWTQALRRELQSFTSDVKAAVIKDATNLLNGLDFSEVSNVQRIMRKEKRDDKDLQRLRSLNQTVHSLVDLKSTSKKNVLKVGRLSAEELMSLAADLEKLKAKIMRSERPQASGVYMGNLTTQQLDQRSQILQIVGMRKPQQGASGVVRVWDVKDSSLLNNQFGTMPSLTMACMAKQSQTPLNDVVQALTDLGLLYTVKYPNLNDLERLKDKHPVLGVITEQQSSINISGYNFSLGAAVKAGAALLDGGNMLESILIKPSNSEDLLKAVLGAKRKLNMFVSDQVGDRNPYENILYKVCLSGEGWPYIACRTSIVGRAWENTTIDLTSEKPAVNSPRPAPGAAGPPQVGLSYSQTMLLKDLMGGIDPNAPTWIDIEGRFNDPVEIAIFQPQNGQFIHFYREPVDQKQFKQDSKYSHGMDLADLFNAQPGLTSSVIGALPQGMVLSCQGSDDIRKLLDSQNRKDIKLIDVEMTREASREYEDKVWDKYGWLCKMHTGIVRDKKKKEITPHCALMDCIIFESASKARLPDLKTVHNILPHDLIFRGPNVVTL
# Alpha-galactosidase (Coffea arabica), sequence (Q42656 whole entry, looked up): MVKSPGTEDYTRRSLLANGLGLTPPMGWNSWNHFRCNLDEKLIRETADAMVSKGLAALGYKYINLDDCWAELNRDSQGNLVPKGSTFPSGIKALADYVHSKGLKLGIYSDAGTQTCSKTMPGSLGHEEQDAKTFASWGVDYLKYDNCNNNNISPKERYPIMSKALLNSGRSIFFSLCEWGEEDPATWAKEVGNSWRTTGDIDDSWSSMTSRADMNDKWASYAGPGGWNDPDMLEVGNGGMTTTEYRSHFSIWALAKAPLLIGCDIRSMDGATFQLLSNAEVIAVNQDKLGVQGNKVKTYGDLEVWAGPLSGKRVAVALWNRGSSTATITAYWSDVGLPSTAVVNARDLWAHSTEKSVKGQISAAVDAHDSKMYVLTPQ
# Cytochrome P450 3A4 (Homo sapiens), sequence (P08684 whole entry, looked up): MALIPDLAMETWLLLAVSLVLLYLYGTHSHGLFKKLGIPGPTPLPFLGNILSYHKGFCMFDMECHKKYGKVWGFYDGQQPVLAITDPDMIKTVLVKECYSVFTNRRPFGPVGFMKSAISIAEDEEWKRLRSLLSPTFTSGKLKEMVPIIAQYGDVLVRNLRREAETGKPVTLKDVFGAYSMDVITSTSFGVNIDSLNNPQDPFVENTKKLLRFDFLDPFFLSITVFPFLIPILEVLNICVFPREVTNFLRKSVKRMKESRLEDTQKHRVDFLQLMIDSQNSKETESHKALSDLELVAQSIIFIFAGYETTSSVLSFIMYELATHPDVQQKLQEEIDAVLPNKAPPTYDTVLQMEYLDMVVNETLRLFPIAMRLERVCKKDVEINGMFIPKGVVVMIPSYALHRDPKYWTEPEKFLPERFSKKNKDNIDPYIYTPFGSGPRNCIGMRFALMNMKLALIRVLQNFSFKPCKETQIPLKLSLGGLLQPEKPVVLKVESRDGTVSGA
# Peroxisome proliferator-activated receptor delta (Homo sapiens), sequence (Q03181 whole entry, looked up): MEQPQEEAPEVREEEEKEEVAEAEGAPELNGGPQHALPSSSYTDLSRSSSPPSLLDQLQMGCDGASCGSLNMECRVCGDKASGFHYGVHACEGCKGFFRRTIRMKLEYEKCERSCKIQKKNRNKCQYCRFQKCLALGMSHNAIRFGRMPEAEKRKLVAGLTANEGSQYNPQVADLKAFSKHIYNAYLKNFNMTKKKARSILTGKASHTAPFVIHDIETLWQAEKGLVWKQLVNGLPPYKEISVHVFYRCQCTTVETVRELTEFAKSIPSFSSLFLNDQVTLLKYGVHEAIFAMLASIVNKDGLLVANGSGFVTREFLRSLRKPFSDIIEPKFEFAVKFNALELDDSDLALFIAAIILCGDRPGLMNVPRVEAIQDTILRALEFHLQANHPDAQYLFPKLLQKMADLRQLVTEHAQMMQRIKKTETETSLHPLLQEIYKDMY
smiles,measurement,setting,value
CC[C@@]1(O)C(=O)OCc2c1cc1n(c2=O)Cc2cc3cc(O)ccc3nc2-1,Potency,[1],12.6 µM (active)
same,Potency,[2],inactive
same,Potency,[3],12.6 µM (active)
same,Potency,[4],0.685 µM (active)
same,Potency,[5],0.968 µM (active)
same,Potency,[6],1.37 µM (active)
C=CC(=O)Nc1ccc2ncnc(Nc3ccc(OCc4cccc(F)c4)c(Cl)c3)c2c1,Potency,[4],0.968 µM (active)
same,Potency,[5],0.385 µM (active)
same,Potency,[6],0.432 µM (active)
same,Potency,[7],inactive
COCCOC(=O)C1=C(C)NC2=C(C(=O)CC(c3ccccc3OC)C2)C1c1cccc(O)c1 (stereo unspecified),Potency,[4],17.2 µM (active)
same,Potency,[5],10.9 µM (active)
same,Potency,[6],15.3 µM (active)
same,Potency,[8],inactive
same,Potency,[9],inactive
O=C(C=CC#Cc1cccc(NS(=O)(=O)c2ccccc2)c1)NO,Potency,[4],13.7 µM (active)
same,Potency,[5],6.85 µM (active)
same,Potency,[6],12.2 µM (active)
C=CC1CN2CCC1CC2c1[nH]c2ccccc2c1CCO (stereo unspecified),Potency,[4],inactive
same,Potency,[5],inactive
same,Potency,[6],inactive
Cn1cc(CNCC2CCN(c3ncc(C(=O)NO)cn3)CC2)c2ccccc21,Potency,[4],0.685 µM (active)
same,Potency,[5],0.485 µM (active)
same,Potency,[6],1.53 µM (active)
same,Potency,[7],inactive
CCC1(O)CC2CN(CCc3c([nH]c4ccccc34)[C@@](C(=O)OC)(c3cc4c(cc3OC)N(C)C3[C@]45CCN4CC=C[C@@](CC)([C@@H](OC(C)=O)[C@]3(O)C(=O)OC)[C@H]45)C2)C1 (stereo partly specified),Potency,[10],15.8 µM (active)
same,outcome,[11],inactive
same,Potency,[4],0.447 µM (active)
same,Potency,[5],0.224 µM (active)
same,Potency,[6],0.708 µM (active)
O=c1cc(N2CCOCC2)oc2c(-c3ccccc3)cccc12,outcome,[12],inactive
same,outcome,[13],inactive
same,Potency,[10],inactive
same,outcome,[11],inactive
same,Potency,[4],15.3 µM (active)
same,Potency,[5],inactive
same,Potency,[6],inactive
same,"activity change, negative = inhibition",[7],-24.5%
NC(N)=NC(N)=NCCc1ccccc1,Potency,[14],inactive
same,Potency,[4],inactive
same,Potency,[5],inactive
same,Potency,[9],inactive
same,"activity change, negative = inhibition",[7],-16.7%
O=C(Nc1cn[nH]c1-c1nc2ccc(CN3CCOCC3)cc2[nH]1)NC1CC1,Potency,[4],7.69 µM (active)
same,Potency,[5],1.93 µM (active)
same,Potency,[9],15.8 µM (active)
same,"activity change, negative = inhibition",[7],-95.5%
Cc1c(C(N)=O)cc([N+](=O)[O-])cc1[N+](=O)[O-],Potency,[4],inactive
same,Potency,[5],inactive
same,Potency,[15],inactive
same,outcome,[16],inactive
same,Potency,[17],inactive
same,outcome,[18],inactive
same,Potency,[9],inactive
same,Potency,[7],inactive
Cc1cc(C(C)Nc2ccccc2)c2nc(N3CCOCC3)cc(=O)n2c1 (stereo unspecified),Potency,[4],1.93 µM (active)
same,Potency,[5],0.544 µM (active)
same,Potency,[9],inactive
COc1cc(/C=C(\C#N)C(=O)Nc2nnc(C(F)(F)F)s2)ccc1OCc1ccc(C(F)(F)F)cc1C(F)(F)F,Potency,[4],inactive
same,Potency,[5],inactive
same,Potency,[9],inactive
same,Potency,[7],inactive
Cc1ncc(-c2ccnc(Nc3ccc(S(C)(=O)=O)cc3)n2)n1C(C)C,Potency,[4],6.85 µM (active)
same,Potency,[5],13.7 µM (active)
same,"activity change, negative = inhibition",[7],-96.5%
C[C@H](NCc1ccc(OCc2cccc(F)c2)cc1)C(N)=O,Potency,[4],21.7 µM (active)
same,Potency,[5],38.5 µM (active)
same,Potency,[15],inactive
same,outcome,[16],inactive
same,Potency,[17],inactive
same,outcome,[18],inactive
same,Potency,[9],inactive
same,Potency,[7],inactive
CCN(CC)Cc1ccc2cc(COC(=O)Nc3ccc(C(=O)NO)cc3)ccc2c1,Potency,[4],15.3 µM (active)
same,Potency,[5],6.85 µM (active)
same,Potency,[9],10 µM (active)
Nc1nc(N)c(N=O)c(OCC2CCCCC2)n1,outcome,[11],inactive
same,Potency,[4],15.3 µM (active)
same,Potency,[5],21.7 µM (active)
same,Potency,[9],inactive
same,"activity change, negative = inhibition",[7],-7.15%
CC[n+]1c(/C=C/C=C2/N(C)c3ccccc3C2(C)C)sc2ccccc21,outcome,[11],inactive
same,Potency,[4],1.58 µM (active)
same,Potency,[5],0.708 µM (active)
Cc1cnc(NC(=O)Nc2cc(Br)c(C)cc2OC[C@@H]2CNCCO2)cn1,Potency,[4],2.43 µM (active)
same,Potency,[5],10.9 µM (active)
same,Potency,[7],10 µM (active)
O=C(N[C@@H](c1ccccc1)[C@@H]1CCCCN1)c1cccc(C(F)(F)F)c1Cl,Potency,[4],0.0243 µM (active)
same,Potency,[5],0.0086 µM (active)
same,Potency,[19],inactive
same,Potency,[9],inactive
